This is part of a sample that, as a whole, favours compounds with a hit. Of some 79,000 tested, about 15% had one in any assay. Calls of active or inactive are those of the source. Rule as the data show it: active = growth inhibition above about 70%; inactive = the rest.
Columns and labels:
[1] = NCI Yeast Anticancer Drug Screen. Data for the rad52 strain (AID 147);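 also: 0% = growth of vehicle-treated control cultures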; conditions: S. cerevisiae rad52 mutant growth inhibition, hits give high values
In short: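 Yeast strain carrying a DNA damage repair alteration was exposed to test compounds. Growth inhibition was measured relative to vehicle-treated controls.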

[2] = NCI Yeast Anticancer Drug Screen. Data for the wt1 strain (AID 149);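 also: 0% = growth of vehicle-treated wt1 cultures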; conditions: S. cerevisiae wt1 strain (SPY 50644) growth inhibition, hits give high values
In short: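 Each compound is tested on wt1 yeast and the loss of growth versus vehicle gives the inhibition value.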

[3] = NCI Yeast Anticancer Drug Screen. Data for the mgt1 strain (AID 153); conditions: S. cerevisiae mgt1 mutant growth inhibition, hits give high values
In short: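 Yeast mgt1 strain (DNA repair/cell-cycle alteration panel) exposed to compounds; growth inhibition measured relative to vehicle-treated controls.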

[4] = NCI Yeast Anticancer Drug Screen. Data for the rad50 strain (AID 155);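 also: 0% = growth of vehicle-only cultures of the same strain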; conditions: S. cerevisiae rad50 strain growth inhibition, hits give high values
In short: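 Vehicle-treated cultures provide the reference for the growth inhibition reported for compound-exposed, repair-deficient yeast.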

[5] = NCI Yeast Anticancer Drug Screen. Data for the mec2-1 strain (AID 157); conditions: S. cerevisiae mec2-1 strain, hits give high values
In short: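 mec2-1 yeast strain, carrying an alteration in DNA damage repair or cell cycle control, was exposed to compounds; growth inhibition was measured relative to vehicle-treated controls.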

[6] = NCI Yeast Anticancer Drug Screen. Data for the rad14 strain (AID 159);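 also: 0% = growth of vehicle-treated control cultures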; conditions: S. cerevisiae rad14 strain growth inhibition, hits give high values
In short: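 Inhibition of growth is reported for a repair-deficient yeast mutant following compound treatment, calculated relative to cultures that received vehicle.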

[7] = NCI Yeast Anticancer Drug Screen. Data for the sgs1 mgt1 strain (AID 161);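 also: 0% = growth of cultures given vehicle only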; conditions: S. cerevisiae sgs1 mgt1 strain, hits give high values
In short: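 This yeast growth screen uses a strain with defined DNA-repair lesions; compound-treated growth is compared with vehicle-treated growth.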

[8] = NCI Yeast Anticancer Drug Screen. Data for the CLN2oe strain (AID 163);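 also: 0% = growth of vehicle-only control cultures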; conditions: S. cerevisiae CLN2oe strain, hits give high values
In short: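 Yeast cells carrying a defined cell-cycle control alteration were exposed to test compounds. Growth inhibition was scored against vehicle-treated control cultures.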

[9] = NCI Yeast Anticancer Drug Screen. Data for the cln2 rad14 strain (AID 165);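 also: 0% = growth equal to vehicle treated cultures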; conditions: S. cerevisiae cln2 rad14 strain, hits give high values
In short: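 Yeast carrying cln2 and rad14 alterations (cell cycle control and DNA damage repair) were exposed to compounds. Growth inhibition was measured against vehicle-treated controls.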

[10] = NCI Yeast Anticancer Drug Screen. Data for the bub3 strain (AID 167); conditions: S. cerevisiae bub3 mutant strain, hits give high values
In short: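 Mutant yeast screening strain plus compound; vehicle-treated cultures serve as the 0% inhibition reference.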

[11] = NCI Yeast Anticancer Drug Screen. Data for the wt2 strain (AID 169); conditions: S. cerevisiae wt2 strain growth inhibition, hits give high values
In short: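 Yeast cells were exposed to test compounds, and growth inhibition was measured relative to vehicle-treated controls.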

[12] = NCI Yeast Anticancer Drug Screen. Data for the mlh1 strain (AID 171);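 also: 0% = growth of vehicle-treated control cultures of the same strain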; conditions: S. cerevisiae mlh1 strain growth inhibition, hits give high values
In short: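 Yeast carrying a defined genetic alteration in DNA damage repair or cell cycle control were exposed to test compounds. Growth inhibition was measured relative to vehicle-treated controls.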

[13] = NCI Yeast Anticancer Drug Screen. Data for the sgs1 strain (AID 173);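 also: 0% = growth of vehicle-only control cultures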; conditions: S. cerevisiae sgs1 mutant, hits give high values
In short: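 Yeast mutant strains carrying defined defects in DNA damage repair or cell cycle control were exposed to test compounds. Growth inhibition was scored against vehicle-treated controls.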

[14] = NCI Yeast Anticancer Drug Screen. Data for the mlh1 rad18 strain (AID 175); conditions: S. cerevisiae mlh1 rad18 strain growth inhibition, hits give high values
In short: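 Growth inhibition of the yeast strain was measured after compound exposure and expressed relative to vehicle-treated controls. The strain carries defined defects in DNA damage repair.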

[15] = NCI Yeast Anticancer Drug Screen. Data for the rad18 strain (AID 177); conditions: S. cerevisiae rad18 mutant growth inhibition, hits give high values
In short: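 Yeast carrying a defined DNA damage repair alteration were exposed to compounds. Growth inhibition was expressed relative to vehicle-treated controls.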

[16] = at 5.0 µM (retest, dose inferred, filed as 0.5)
[17] = at 50.0 µM (retest, dose inferred, filed as 5.0)

Measured: growth inhibition

NNc1c(F)c(F)cc(F)c1F
active: [10]; [17] 70% | [10]; at 50.0 µM 84.6%
inactive: [1]; at 1.2 µM -11% | [1]; at 3.7 µM -19% | [1]; at 11.0 µM -21% | [1]; at 33.0 µM -11% | [1]; at 100.0 µM 21% | [2]; at 1.2 µM -28% | [2]; at 3.7 µM -27% | [2]; at 11.0 µM -20% | [2]; at 33.0 µM -26% | [2]; at 100.0 µM -14% | [3]; at 1.2 µM -17% | [3]; at 3.7 µM -23% | [3]; at 11.0 µM -17% | [3]; at 33.0 µM -6% | [3]; at 100.0 µM 7% | [4]; at 1.2 µM -15% | [4]; at 3.7 µM -22% | [4]; [16] -16% | [4]; at 11.0 µM -18% | [4]; at 33.0 µM -15% | [4]; [17] 8% | [4]; at 50.0 µM 24.8% | [4]; at 100.0 µM 25% | [5]; at 1.2 µM -37% | [5]; at 3.7 µM -35% | [5]; [16] -11% | [5]; at 11.0 µM -38% | [5]; at 33.0 µM -20% | [5]; [17] 6% | [5]; at 50.0 µM 33.1% | [5]; at 100.0 µM 35% | [6]; at 1.2 µM -25% | [6]; at 3.7 µM -25% | [6]; at 11.0 µM -27% | [6]; at 33.0 µM -21% | [6]; at 100.0 µM -4% | [7]; [16] 0% | [7]; [17] 23% | [7]; at 50.0 µM 67.9% | [8]; at 1.2 µM 0% | [8]; at 3.7 µM -4% | [8]; at 11.0 µM 3% | [8]; at 33.0 µM 18% | [8]; at 100.0 µM 26% | [9]; [16] 21% | [9]; [17] 42% | [9]; at 50.0 µM 46.9% | [10]; at 1.2 µM -11% | [10]; at 3.7 µM -18% | [10]; [16] 27% | [10]; at 11.0 µM -3% | [10]; at 33.0 µM 10% | [10]; at 100.0 µM 47% | [11]; at 1.2 µM -27% | [11]; at 3.7 µM -24% | [11]; at 11.0 µM -22% | [11]; at 33.0 µM -20% | [11]; at 100.0 µM -13% | [12]; at 1.2 µM -12% | [12]; at 3.7 µM -7% | [12]; at 11.0 µM -6% | [12]; at 33.0 µM 5% | [12]; at 100.0 µM 42% | [13]; at 1.2 µM -3% | [13]; at 3.7 µM 8% | [13]; at 11.0 µM 18% | [13]; at 33.0 µM 32% | [13]; at 100.0 µM 66% | [14]; [16] 7% | [14]; [17] 36% | [14]; at 50.0 µM 25% | [15]; at 1.2 µM -9% | [15]; at 3.7 µM -20% | [15]; at 11.0 µM -17% | [15]; at 33.0 µM -20% | [15]; at 100.0 µM 6%

O=[N+]([O-])c1ccc2c(c1)C(N1CCN(CCO)CC1)Cc1ccc(F)cc1S2 (stereo unspecified)
inactive: [1]; at 1.2 µM -2% | [1]; at 3.7 µM -2% | [1]; at 11.0 µM -3% | [1]; at 33.0 µM -2% | [1]; at 100.0 µM 18% | [2]; at 1.2 µM -2% | [2]; at 3.7 µM -3% | [2]; at 11.0 µM -3% | [2]; at 33.0 µM -3% | [2]; at 100.0 µM 15% | [3]; at 1.2 µM -1% | [3]; at 3.7 µM -3% | [3]; at 11.0 µM -5% | [3]; at 33.0 µM -4% | [3]; at 100.0 µM 34% | [4]; at 1.2 µM 1% | [4]; at 3.7 µM 1% | [4]; [16] 3% | [4]; at 11.0 µM 1% | [4]; at 33.0 µM 2% | [4]; at 50.0 µM 44.2% | [4]; at 100.0 µM 62% | [5]; at 1.2 µM -8% | [5]; at 3.7 µM -2% | [5]; [16] 0% | [5]; at 11.0 µM -4% | [5]; at 33.0 µM -4% | [5]; [17] 48% | [5]; at 50.0 µM -3.7% | [5]; at 100.0 µM 8% | [6]; at 1.2 µM -2% | [6]; at 3.7 µM -1% | [6]; at 11.0 µM 1% | [6]; at 33.0 µM 15% | [7]; [16] 13% | [8]; at 1.2 µM -6% | [8]; at 3.7 µM -5% | [8]; at 11.0 µM 0% | [8]; at 33.0 µM 1% | [8]; at 100.0 µM 20% | [9]; [16] 2% | [9]; [17] 43% | [10]; at 1.2 µM -1% | [10]; at 3.7 µM -4% | [10]; [16] -2% | [10]; at 11.0 µM 0% | [10]; at 33.0 µM -5% | [10]; at 50.0 µM -1.1% | [10]; at 100.0 µM 24% | [11]; at 1.2 µM -2% | [11]; at 3.7 µM -3% | [11]; at 11.0 µM -3% | [11]; at 33.0 µM -3% | [11]; at 100.0 µM 36% | [12]; at 1.2 µM -3% | [12]; at 3.7 µM -3% | [12]; at 11.0 µM -2% | [12]; at 33.0 µM -3% | [12]; at 100.0 µM 35% | [13]; at 1.2 µM -1% | [13]; at 3.7 µM -1% | [13]; at 11.0 µM -2% | [13]; at 33.0 µM 0% | [14]; [16] 0% | [14]; [17] -13% | [14]; at 50.0 µM 44.4% | [15]; at 1.2 µM -3% | [15]; at 3.7 µM -5% | [15]; at 11.0 µM -3% | [15]; at 33.0 µM 0% | [15]; at 100.0 µM 64%
active: [4]; [17] 71% | [6]; at 100.0 µM 93% | [7]; [17] 90% | [7]; at 50.0 µM 72.8% | [9]; at 50.0 µM 78.6% | [10]; [17] 79% | [13]; at 100.0 µM 80%

From PubChem BioAssay (NCI)
